Out of some 48,000 compounds screened, about 13,000 (27%) showed an effect of 50% or more. Some of the results follow.

The assay relates to Wolbachia pipientis. The assay is described as follows: Anti-Wolbachia Cell-Based Screen. Set-up: scale not given: in the data most compounds retested in dose-response had high values. Particulars: 5 µM. The format is functional.
For `COc1ccc(F)cc1C[S+]([O-])CC(=O)NCc1ccccc1C` (stereo not given), the “Percent Effect” value is recorded as 4.028%.
As for `CCOCC1CN(S(=O)(=O)C2CC2)Cc2ncn(CC3CC3)c21` (stereo not given), the “Percent Effect” value amounted to 93.99%.
Turning to `CCc1cc(C(=O)N2CCCC2c2nc(C)c(F)c(O)n2)on1` (stereo not given), the “Percent Effect” value is on record as -4.896%.
With `CN(Cc1ncnn1C)C(=O)c1ccccc1NCc1ccccc1`, the “Percent Effect” value was -8.23%.
With `Cc1cnn(CC2CCCN2C(=O)CCc2nc3ccccc3[nH]2)c1` (stereo not given) the figure was 1.047%; with `Cc1ccc([C@@H]2CN(C(=O)CCc3cc(Cl)no3)C[C@H]2N(C)C)cc1`, -9.949%; with `CSCc1noc(-c2nc3c([nH]2)CCCNC3=O)n1`, 14.73%.
The result for `CS(=O)(=O)N1CC[C@H]2O[C@@H](C(=O)NCc3ccco3)CC[C@H]21` reads -0.8352%; that for `CCN1CC2(CC1=O)CN(C(=O)C(C)C)CCN(S(=O)(=O)CC)C2` (stereo not given), 12.11%.
Regarding `CCc1cnc(N)nc1N(C)CCc1cnn(C)c1`, the “Percent Effect” value was 112.4%.
For the molecule `O=C1CCC2(CCCN(c3ncnc4[nH]cnc34)C2)CN1CCCO` (stereo not given), the “Percent Effect” value is recorded as -3.767%.
`O=C(Nc1ccc(CN2CCOCC2)cc1)c1nccn2ccnc12`: the “Percent Effect” value is on record as -3.19%.
In the case of `COc1cc(OC)cc(N2CCC(NCc3cccs3)C2=O)c1` (stereo not given), the “Percent Effect” value was -13.31%.
Consider `CN1CCN(C(=O)c2ccc3c(c2)[nH]c(=O)n3C2CCCC2)CC1`, for which the “Percent Effect” value is 14.39%.
As for `COc1ncccc1C(=O)Nc1ccccc1-c1ccc(=O)n(C)n1`, the “Percent Effect” value is on record as -13.19%.
Take `Cc1noc(C)c1CN(C)Cc1csc(-c2ccc(F)cc2)n1`: the “Percent Effect” value is listed as 17.5%.
For the molecule `OC1CN(Cc2ccccc2)CCN(c2ccncc2)C1` (stereo not given), the “Percent Effect” value is 12.72%.
For the molecule `CC(=O)N1CCO[C@@H]2CN(S(=O)(=O)c3ccc(F)cc3)CC[C@@H]2C1`, the “Percent Effect” value amounted to 115.5%.
As to `CC(O)CN1CCC(CN(C)Cc2cccc(C#N)c2)CC1` (stereo not given), the “Percent Effect” value came to -3.336%.
For `Cc1nc(CN(C)C2CCN(CC3CCOCC3)C2)no1` (stereo not given), the “Percent Effect” value was 108.1%.
For `CCOCCN1CCN(CCCc2nnnn2-c2ccccc2)CC1`, the “Percent Effect” value was -8.911%.
On to `Cc1nc(CN2C(=O)C[C@@H]3[C@@H]2CCN3S(C)(=O)=O)cs1`, for which the “Percent Effect” value worked out at 77.62%.
In the case of `CN1CCOC(CNCc2nc(-c3ccco3)no2)C1` (stereo not given), the “Percent Effect” value is -7.293%.
In the case of `O=c1c2ccc(Cl)cc2ncn1CCCN1CCCCC1CO` (stereo not given), the “Percent Effect” value is recorded as 62.54%.
`c1ccc(CCCn2cc(-c3nc(CN4CCOCC4)no3)nn2)cc1`: the “Percent Effect” value is -30.42%.
On to `O=C(CN1CCCCC1Cn1cncn1)NCCc1ccc(F)cc1` (stereo not given), for which the “Percent Effect” value was -1.768%.
As to `Cc1cccc(C(C)CNC(=O)N2CCOCC3(CCOCC3)C2)c1` (stereo not given), the “Percent Effect” value was -15.26%.
Consider `CC1(C(=O)N2CCOCC2)CN(Cc2c[nH]cn2)CCO1` (stereo not given), for which the “Percent Effect” value is given as 123.4%.
For `Cc1ccc2c(c1)c(CNC(=O)C1CC(=O)N(C3CC3)C1)nn2C` (stereo not given), the “Percent Effect” value is recorded as 1.98%.
As for `CC(C)Cc1cc(C(=O)N2CCCN(c3ncccn3)CC2)[nH]n1`, the “Percent Effect” value was -10.26%.
Take `Cc1cc(CN2CCc3c(CNc4ncccn4)cncc3C2)oc1C.Cl.Cl`: the “Percent Effect” value is given as 20.89%.
With `CN(C)c1nc2c(c(N(C)C)n1)CCN(C(=O)CN1CCC(O)CC1)C2`, the “Percent Effect” value is given as -41.67%.
Take `Cc1csc(S(=O)(=O)N2CCN(C)C3(CCC(=O)N(C)CC3)C2)c1` (stereo not given): the “Percent Effect” value is -20.06%.
`Cc1ccccc1CS(=O)(=O)c1nnc(N2CCOCC2)s1`: the “Percent Effect” value is given as -8.396%.
In the case of `O=C(c1cccnc1SCc1ccccc1)N1CC[C@@H](O)C1`, the “Percent Effect” value stood at 159.2%.
As to `Cc1nnc2n1CCN(Cc1csc(-c3ccsc3)n1)C2`, the “Percent Effect” value is 121.4%.
In the case of `O=C(c1cccc(-n2cccn2)c1)N1CCCOC(CN2CCCC2)C1` (stereo not given), the “Percent Effect” value came to 2.221%.
As for `O=C(O)C1(Oc2cccc(F)c2)CCN(c2ccncc2)CC1`, the “Percent Effect” value is reported as -29.88%.
With `Cc1ncsc1CCN(C)Cc1ccc(CO)o1`, the “Percent Effect” value is -28.69%.
For the molecule `Cn1nc2c(c1NC(=O)c1cccs1)CCC2`, the “Percent Effect” value was 116%.
In the case of `Cc1ccc(C(C(=O)O)N2CCCN(Cc3ccccn3)CC2)c(F)c1` (stereo not given), the “Percent Effect” value is reported as -1.838%.
On to `NC(=O)CCCNC(=O)Cc1cccc(I)c1`, for which the “Percent Effect” value was -16.28%.
For the molecule `CC(=O)Nc1ccc2nc(CN(C)Cc3snnc3C)ccc2c1`, the “Percent Effect” value was found to be 89.45%.
As for `CS(=O)(=O)CCOCCNc1ccc(C#N)cc1F`, the “Percent Effect” value was -9.887%.
With `CCOCCCC(=O)NC1CCN(C(C)c2ccccc2)CC1` (stereo not given) the figure was -0.8786%.
As to `CN1CCC(N(C)C(=O)c2cnn(-c3cc(F)ccc3F)c2N)CC1`, the “Percent Effect” value is on record as 123.1%.
On to `Cn1ccnc1CN1CCCC(Cc2ccccn2)C1` (stereo not given), for which the “Percent Effect” value is listed as -12.05%.
As to `Cc1n[nH]c(C2CN(C(=O)c3cc(C)sc3C)CCO2)n1` (stereo not given), the “Percent Effect” value is -9.628%.
In the case of `COc1cccc2c1OCC(CNC(=O)CN(C)C1CCCC1)C2` (stereo not given), the “Percent Effect” value was -4.207%.
As for `OC(COCc1ccco1)CSc1nnc2ccccn12` (stereo not given), the “Percent Effect” value is given as -3.086%.
`CCn1c(CC2CCN(C(=O)C3CCOC3)CC2)nn(C)c1=O` (stereo not given): the “Percent Effect” value is 3.513%.
On to `CN(CCC1CCCCO1)c1nncc(-c2ccccc2)n1` (stereo not given), for which the “Percent Effect” value is 3.225%.
With `Cc1ccc2nc(C(=O)N3C[C@@H](C(=O)O)[C@H](c4cccnc4)C3)cn2c1`, the “Percent Effect” value was 96.84%.
On to `COc1ccc(CC(=O)N2CCCC(c3nncn3C)C2)cc1` (stereo not given), for which the “Percent Effect” value is on record as -3.253%.
For `Cc1c(C)n(CC(O)CN2CCCCCC2)c2c(Cl)cccc12` (stereo not given), the “Percent Effect” value is given as 9.081%.
For the molecule `Cc1cc(C2CCCN2C(=O)CN2CCc3ccccc32)on1` (stereo not given), the “Percent Effect” value is reported as -2.751%.
Consider `COc1cc2c(cc1OC)S(=O)(=O)N(Cc1cc(C)on1)C2=O`, for which the “Percent Effect” value is -6.413%.
As to `CCN1CCN(c2ccc(C(=O)NC(C)C(=O)N(C)C)cc2)CC1` (stereo not given), the “Percent Effect” value is listed as 1.595%.
Regarding `O=C(O)C(F)(F)F.O=C(O)c1cc2c(nc1-c1ccsc1)CCN(C(=O)C1CC1)CC2`, the “Percent Effect” value worked out at -4.061%.
Consider `Cn1cc(CN2CCC3(CC2)CC(=O)Nc2ccccc23)cn1`, for which the “Percent Effect” value was found to be -46.12%.
The result for `Cc1nn(CCC#N)c(C)c1[C@@H]1C=C[C@@H](NCc2cccc(Cl)c2)C1` reads -10.09%; that for `O=C(c1cc[nH]n1)N1CCCC1c1cncc(CN2CCOCC2)n1` (stereo not given), 91.81%; that for `COc1ccc(C(=O)N2C[C@@H](O)[C@H](NCCc3ncccc3C)C2)cc1`, 97.07%.
The result for `CCCN1CCC(CC(=O)N[C@H](C(=O)O)c2cccc(F)c2F)CC1` reads -4.75%; that for `COCCCN(C)S(=O)(=O)c1ccc(C(F)(F)F)cc1C#N`, 0.354%.
With `CC(C)c1ncc2c(n1)CN(Cc1cccc(OCC(N)=O)c1)CC2`, the “Percent Effect” value turned out to be -10.24%.
Consider `CCOc1cccc(CNc2cncc(-n3cccn3)n2)c1`, for which the “Percent Effect” value is on record as 10.28%.
On to `O=CO.c1cc2nccc(CC3CCCN(C4CCOCC4)CC3)c2cn1` (stereo not given), for which the “Percent Effect” value amounted to 113.5%.
Take `Cc1ccc(N2CC3(COCCN(Cc4cccnc4)C3)OCC2=O)s1.O=C(O)C(F)(F)F.O=C(O)C(F)(F)F` (stereo not given): the “Percent Effect” value was 6.598%.
For `CC(C)(C)OC(=O)N1CCCC[C@H]1C(=O)NCc1nccs1`, the “Percent Effect” value is recorded as 1.043%.

The values are drawn from ChEMBL document CHEMBL3988442, “University of Dundee, Small-Polar-MMV Screening Library” (2021).
